The values that follow come from PubChem BioAssay.

Assay [1] can be described thus: inhibitors of TNFa-induced NFkB p65 translocation, primary screen, imaging, HUVEC, MLSMR starter and 10KST1 sets (AID 438;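 active = inhibition above 20% together with a positive visual image hit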;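 note: compound added about 3h40 before a 20 min TNFalpha stimulation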;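 for inhibition: signal is the nuclear over cytoplasmic p65 intensity ratio per well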). To be noted: HUVEC TNFa-induced p65 nuclear translocation; cell count: measured here: nuclei count (cytotoxicity indicator), at 2.08 µM; inhibition: at 2 µM, stronger effect = higher value, 0% TNFa-plus-vehicle, 100% no-TNFa wells.
The nature of assay [2]: inhibitors of mutant huntingtin aggregation, primary screen, imaging, exon1htt(103Q)mCFP cells, high-content imaging (AID 483;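 active = visual image review flags a hit and inhibition of aggregation exceeds 20%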;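 note: compound exposure lasted 3 days before fixation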;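 for nuclei count: percent of the per-plate median nuclei count of sample wells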). To be noted: exon1htt(103Q)mCFP cell line, aggregate imaging, at 2 µM; inhibition of aggregation: stronger effect = higher value; nuclei count: measured here: cell count, toxicity.
Assay [3] is described as follows: inhibitors of E-selectin induction by TNFa, primary screen, imaging, HUVEC, immunofluorescence, MLSMR starter and 10KST1 sets (AID 487;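 active = visually confirmed hit in the image check and inhibition above 20%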;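 for inhibition: signal is fraction of cell area covered by stained E-selectin grains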;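 for nuclei count: 100% = median nuclei count of all wells on the same plate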). As to conditions: HUVEC TNFalpha-induced E-selectin immunofluorescence imaging, at 2 µM; inhibition: stronger effect = higher value; nuclei count: measured here: cell number, toxicity.
The target in assay [4] is Voltage-gated potassium channel subunit beta-2 (Rattus norvegicus) (UniProt P62483). Put plainly: KvBeta enzyme negative modulators, primary screen, biochemical, NADPH fluorescence (AID 622).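 Note: slope of raw intensity against log time taken from 70 to 1610 s.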 To be noted: recombinant KvBeta, 4-cyanobenzaldehyde reduction, at 10 µM, stronger effect = higher value.
Assay [5] shares this target. As to the kind of experiment: KvBeta positive modulators, primary screen, biochemical, NADPH fluorescence (AID 623;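 active = NADPH fluorescence slope more negative than the mean of all samples by about 3 SD, 99.7% confidence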;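 note: fluorescence intensity change per second fitted from 20 to 320 s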). As to conditions: Recombinant KvBeta, NADPH fluorescence decrease slope, 10 min; at 10 µM; stronger effect = lower value.
Assay [6] concerns the target Alpha-2C adrenergic receptor (Homo sapiens) (UniProt P18825). Put plainly: modulators of alpha2C/GIRK thallium flux, primary screen, cell-based, HEK293 alpha2C/GIRK1/2 (AID 624;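 active = fluorescence slope after compound addition differing from the mean of all screened samples at 99.7% confidence, in either direction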;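 note: slope of fluorescence ratio to pre-addition baseline per second over 15 to 24 s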). As to conditions: thallium flux BTC fluorescence, at 10 µM, actives lie on both sides.
Assay [7] is described as follows: inhibitors of Sendai virus-induced IRF3 signaling, primary screen, TLR/RLR signaling modifier project, cell-based, Sendai virus stimulus, luciferase, 10K MLSCN set (AID 602276;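 active = inhibition at or above 50% at 10 µM; inactive = inhibition below 50%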;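 note: firefly luciferase from ISG56 promoter only with Renilla not read in this screen; 0% = Sendai virus plus DMSO and 100% = medium plus DMSO without virus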). To be noted: HEK293 RL24 IRF3 luciferase reporter, at 10 µM, stronger effect = higher value. A general note: Reporter assays use an easily measured gene product as a stand-in for the process of interest.

Assay [8] is described as follows: inhibitors of poly I:C-induced TLR3 signaling, primary screen, cell-based, poly I:C stimulus, luciferase, 10K MLSCN set (AID 602277;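 active = inhibition of the reporter signal at or above 50%; inactive = inhibition below 50%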). To be noted: HEK293-TLR3 RL24 IRF3 luciferase reporter, at 10 µM, stronger effect = higher value.

Activity calls are given as the source filed them.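 Rule for the calls, unless noted: active = fluorescence slope higher than the sample average by over 3 SD (cut at about -0.22 in these data, passing the limit was not always enough); inactive = the rest.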

Voltage-gated potassium channel subunit beta-2 (Rattus norvegicus), sequence (P62483 whole entry, looked up): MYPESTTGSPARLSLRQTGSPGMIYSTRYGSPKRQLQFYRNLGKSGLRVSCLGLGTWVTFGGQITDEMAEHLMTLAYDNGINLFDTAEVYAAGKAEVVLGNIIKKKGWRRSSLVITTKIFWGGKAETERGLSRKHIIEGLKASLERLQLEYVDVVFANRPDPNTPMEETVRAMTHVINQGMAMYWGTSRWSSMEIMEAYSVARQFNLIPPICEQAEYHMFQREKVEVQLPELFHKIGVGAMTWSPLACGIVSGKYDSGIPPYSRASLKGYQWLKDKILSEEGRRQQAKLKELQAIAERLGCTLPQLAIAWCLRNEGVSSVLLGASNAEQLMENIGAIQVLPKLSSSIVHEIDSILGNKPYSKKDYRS
Alpha-2C adrenergic receptor (Homo sapiens), sequence (P18825 whole entry, looked up): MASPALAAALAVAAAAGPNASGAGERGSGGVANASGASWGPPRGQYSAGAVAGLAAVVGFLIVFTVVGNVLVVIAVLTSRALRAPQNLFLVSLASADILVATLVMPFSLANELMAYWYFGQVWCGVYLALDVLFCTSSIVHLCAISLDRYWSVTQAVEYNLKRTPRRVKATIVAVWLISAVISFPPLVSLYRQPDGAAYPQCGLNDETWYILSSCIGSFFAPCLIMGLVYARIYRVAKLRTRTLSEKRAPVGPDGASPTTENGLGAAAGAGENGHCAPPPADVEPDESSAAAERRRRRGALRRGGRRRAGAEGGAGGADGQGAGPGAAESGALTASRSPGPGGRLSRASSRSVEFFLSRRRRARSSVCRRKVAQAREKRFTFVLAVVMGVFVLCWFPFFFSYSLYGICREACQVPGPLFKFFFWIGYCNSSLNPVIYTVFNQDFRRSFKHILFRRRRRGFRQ

A word on the inhibition: it is the relative decrease from the control value, in per cent. On to `O=C(COC(=O)c1ccccc1O)Nc1ccc(OC(F)F)cc1`, for which the cell count in assay [1] is 674. Further, the inhibition in assay [1] was 5.1% (inactive); in assay [3], -64.8% (inactive); in assay [7], -13.8% (inactive); in assay [8] it was -42.2% (inactive). The inhibition of aggregation in assay [2] was -8.4% (inactive). The nuclei count in assay [2] amounted to 103%; in assay [3], 136%. For the same compound, the fluorescence slope in assay [4] is -0.543 (inactive). In addition, the NADPH fluorescence slope in assay [5] was 7.7e-06 (inactive). The slope in assay [6] was 0.00583 (inactive).

On to `CCOC(=O)c1ccccc1NC(=O)c1cccnc1`, for which, in assay [1], the cell count came out at 381. Further, the inhibition in assay [1] is 5.5% (inactive); in assay [3] it was -167% (inactive); in assay [7] it was -0.374% (inactive); in assay [8], 10.8% (inactive). In addition, the inhibition of aggregation in assay [2] was -28.4% (inactive). The nuclei count in assay [2] was determined as 117%; in assay [3] it was 135%. Besides, the fluorescence slope in assay [4] is -0.504 (inactive). For the same compound, the NADPH fluorescence slope in assay [5] was 2.4e-05 (inactive). In assay [6], the slope was 0.00744 (inactive).

As for `c1ccc(CC2CCN(c3nc4ccccc4n4nnnc34)CC2)cc1`, the cell count in assay [1] stood at 373. Moreover, the inhibition is -13.8% (inactive) in assay [1], -63.7% (inactive) in assay [3], 7.26% (inactive) in assay [7] and 13.6% (inactive) in assay [8]. The inhibition of aggregation in assay [2] is -7.8% (inactive). Also, the figures for the nuclei count in assay [2] and in assay [3] were 102% and 114%, respectively. In addition, the fluorescence slope in assay [4] is -0.312 (inactive). Also, the NADPH fluorescence slope in assay [5] is -3.7e-05 (inactive). Also, in assay [6], the slope is 0.00583 (inactive).

With `CC1=C(C(N)=O)C(c2cccnc2)n2nc(SCc3ccccc3Cl)nc2N1` (centres undefined), in assay [1], the cell count turned out to be 533. Besides, the inhibition is -21.6% (inactive) in assay [1], -130% (inactive) in assay [3], -20.3% (inactive) in assay [7] and 19.5% (inactive) in assay [8]. Further, the inhibition of aggregation in assay [2] was -13.4% (inactive). For the same compound, the nuclei count in assay [2] was found to be 104%; in assay [3], 107%. Besides, the fluorescence slope in assay [4] is -0.463 (inactive). In addition, the NADPH fluorescence slope in assay [5] is -5.4e-05 (inactive). In assay [6], the slope was 0.00786 (inactive).

As for `CCOc1cc(-c2nc(-c3ccccc3OC)no2)cc(OCC)c1OCC`, the cell count in assay [1] was found to be 575. In addition, the inhibition was 7.7% (inactive) in assay [1], -68.3% (inactive) in assay [3], 11.5% (inactive) in assay [7] and 12.6% (inactive) in assay [8]. Besides, the inhibition of aggregation in assay [2] was 0.8% (inactive). The nuclei count stood at 98.3% in assay [2] and 109% in assay [3]. Further, in assay [4], the fluorescence slope is -0.605 (inactive). In assay [5], the NADPH fluorescence slope was -4.7e-05 (inactive). Moreover, in assay [6], the slope is 0.00447 (inactive).

Regarding `COc1ccccc1Cn1c(-c2ccco2)nc2nc3ccccc3nc21`, the cell count in assay [1] worked out at 612. The inhibition was -10.5% (inactive) in assay [1], -13.1% (inactive) in assay [3], 1.34% (inactive) in assay [7] and -13.9% (inactive) in assay [8]. Further, the inhibition of aggregation in assay [2] is -8.4% (inactive). The nuclei count in assay [2] amounted to 109%; in assay [3] it was 117%. Besides, the fluorescence slope in assay [4] is -0.366 (inactive). The NADPH fluorescence slope in assay [5] was -7.7e-06 (inactive). Moreover, in assay [6], the slope was 0.00597 (inactive).

With `O=C(Nc1ccc(N2CCOCC2)cc1)c1cc2ccccc2o1`, in assay [1], the cell count turned out to be 775. Also, the inhibition was -1.9% (inactive) in assay [1], -29.4% (inactive) in assay [3], -72.9% (inactive) in assay [7] and -187% (inactive) in assay [8]. Further, in assay [2], the inhibition of aggregation was 7.2% (inactive). The nuclei count is 106% in assay [2] and 97.9% in assay [3]. For the same compound, in assay [4], the fluorescence slope was -0.479 (inactive). For the same compound, the NADPH fluorescence slope in assay [5] is 1.9e-05 (inactive). In assay [6], the slope was 0.003 (inactive).

Take `O=C(Nc1ccccc1-c1ccccc1)NC1CCN(CC(=O)N2CCOCC2)CC1`: the cell count in assay [1] was found to be 537. For the same compound, the inhibition was -39.8% (inactive) in assay [1], -63.8% (inactive) in assay [3], 9.32% (inactive) in assay [7] and 27.5% (inactive) in assay [8]. The inhibition of aggregation in assay [2] was -5% (inactive). Also, the results for the nuclei count in assay [2] and in assay [3] were 113% and 109%, respectively. Moreover, in assay [4], the fluorescence slope is -0.433 (inactive). Also, in assay [5], the NADPH fluorescence slope is -7.3e-05 (inactive). Besides, in assay [6], the slope is 0.00795 (inactive).

`C=CCn1c(CC#N)nnc1N1CCOCC1`: the cell count in assay [1] amounted to 481. For the same compound, the inhibition in assay [1] is 0.7% (inactive); in assay [3], -92% (inactive); in assay [7] it was 6.66% (inactive); in assay [8], 13.3% (inactive). The inhibition of aggregation in assay [2] is -15% (inactive). Besides, the nuclei count in assay [2] amounted to 116%; in assay [3] it was 118%. Further, the fluorescence slope in assay [4] is -0.487 (inactive). The NADPH fluorescence slope in assay [5] was 2.7e-05 (inactive). For the same compound, the slope in assay [6] is 0.00619 (inactive).

Consider `Cn1nc(C(=O)N2CCOCC2)c2ccccc2c1=O`, for which the cell count in assay [1] stood at 321. Further, the inhibition in assay [1] was 5.2% (inactive); in assay [3] it was -79.4% (inactive); in assay [7], 9.89% (inactive); in assay [8] it was 32% (inactive). For the same compound, in assay [2], the inhibition of aggregation is 12.2% (inactive). Moreover, the nuclei count came out at 109% in assay [2] and 130% in assay [3]. Also, the fluorescence slope in assay [4] was -0.43 (inactive). Moreover, the NADPH fluorescence slope in assay [5] was -3.1e-05 (inactive). In assay [6], the slope was 0.00337 (inactive).

Regarding `COC(=O)Nc1nc2c(C)cccc2s1`, in assay [1], the cell count is 299. The inhibition in assay [1] is 0.7% (inactive); in assay [3], -33.7% (inactive); in assay [7] it was -14.5% (inactive); in assay [8] it was -45% (inactive). In addition, in assay [2], the inhibition of aggregation was -2.9% (inactive). In addition, the nuclei count in assay [2] was found to be 95.7%; in assay [3] it was 101%. For the same compound, the fluorescence slope in assay [4] was -0.469 (inactive). The NADPH fluorescence slope in assay [5] was 9.8e-07 (inactive). For the same compound, the slope in assay [6] was 0.0031 (inactive).

`Cc1cccc(NC(=O)c2ccccc2O)c1C`: the cell count in assay [1] is 497. Further, the inhibition in assay [1] was 4.9% (inactive); in assay [3], -5.3% (inactive); in assay [7] it was -45.5% (inactive); in assay [8], -93.4% (inactive). Further, the inhibition of aggregation in assay [2] was -10% (inactive). In addition, the nuclei count in assay [2] amounted to 98.2%; in assay [3], 122%. Besides, the fluorescence slope in assay [4] was -0.482 (inactive). Also, the NADPH fluorescence slope in assay [5] was -2.8e-05 (inactive). In addition, the slope in assay [6] is 0.00603 (inactive).

Consider `COC(=O)CSC1=NS(=O)(=O)c2ccccc21`, for which the cell count in assay [1] amounted to 340. For the same compound, the inhibition in assay [1] was 1.2% (inactive); in assay [3], 45.9% (inactive); in assay [7], 20.5% (inactive); in assay [8], 21.4% (inactive). Moreover, the inhibition of aggregation in assay [2] was 19.6% (inactive). Further, the nuclei count was 91.3% in assay [2] and 113% in assay [3]. In assay [4], the fluorescence slope is -0.5 (inactive). In addition, the NADPH fluorescence slope in assay [5] was -3.6e-05 (inactive). In addition, the slope in assay [6] is 0.00571 (inactive).

With `C=CCN1C(=O)C2(C(C#N)=C(N)Oc3n[nH]c(CCC)c32)c2ccccc21` (centres undefined), the cell count in assay [1] turned out to be 389. The inhibition in assay [1] is 3.2% (inactive); in assay [3], -37.6% (inactive); in assay [7], 11.3% (inactive); in assay [8], 16.8% (inactive). The inhibition of aggregation in assay [2] was -32.8% (inactive). Besides, the nuclei count was 95.3% in assay [2] and 114% in assay [3]. In addition, in assay [4], the fluorescence slope is -0.625 (inactive). In addition, the NADPH fluorescence slope in assay [5] is -3.8e-05 (inactive). Also, the slope in assay [6] was 0.00735 (inactive).
